Screening data deposited in PubChem by Center for Chemical Genomics, University of Michigan.
Shown is part of a subset that was picked to be rich in hits.
Dicer processing = inhibitors of Dicer pre-microRNA processing, primary screen, biochemical, cat-ELCCA, chemiluminescence | 47,000 compounds, 6% hits | z-score at 25 µM | cat-ELCCA pre-miR-21 Dicer processing; active compounds read high; in the data active = z-score above about 3, passing the limit was not always enough;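 note: higher signal means more uncleaved substrate so more Dicer inhibition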
Target sequence (Q9UPY3 whole entry, looked up): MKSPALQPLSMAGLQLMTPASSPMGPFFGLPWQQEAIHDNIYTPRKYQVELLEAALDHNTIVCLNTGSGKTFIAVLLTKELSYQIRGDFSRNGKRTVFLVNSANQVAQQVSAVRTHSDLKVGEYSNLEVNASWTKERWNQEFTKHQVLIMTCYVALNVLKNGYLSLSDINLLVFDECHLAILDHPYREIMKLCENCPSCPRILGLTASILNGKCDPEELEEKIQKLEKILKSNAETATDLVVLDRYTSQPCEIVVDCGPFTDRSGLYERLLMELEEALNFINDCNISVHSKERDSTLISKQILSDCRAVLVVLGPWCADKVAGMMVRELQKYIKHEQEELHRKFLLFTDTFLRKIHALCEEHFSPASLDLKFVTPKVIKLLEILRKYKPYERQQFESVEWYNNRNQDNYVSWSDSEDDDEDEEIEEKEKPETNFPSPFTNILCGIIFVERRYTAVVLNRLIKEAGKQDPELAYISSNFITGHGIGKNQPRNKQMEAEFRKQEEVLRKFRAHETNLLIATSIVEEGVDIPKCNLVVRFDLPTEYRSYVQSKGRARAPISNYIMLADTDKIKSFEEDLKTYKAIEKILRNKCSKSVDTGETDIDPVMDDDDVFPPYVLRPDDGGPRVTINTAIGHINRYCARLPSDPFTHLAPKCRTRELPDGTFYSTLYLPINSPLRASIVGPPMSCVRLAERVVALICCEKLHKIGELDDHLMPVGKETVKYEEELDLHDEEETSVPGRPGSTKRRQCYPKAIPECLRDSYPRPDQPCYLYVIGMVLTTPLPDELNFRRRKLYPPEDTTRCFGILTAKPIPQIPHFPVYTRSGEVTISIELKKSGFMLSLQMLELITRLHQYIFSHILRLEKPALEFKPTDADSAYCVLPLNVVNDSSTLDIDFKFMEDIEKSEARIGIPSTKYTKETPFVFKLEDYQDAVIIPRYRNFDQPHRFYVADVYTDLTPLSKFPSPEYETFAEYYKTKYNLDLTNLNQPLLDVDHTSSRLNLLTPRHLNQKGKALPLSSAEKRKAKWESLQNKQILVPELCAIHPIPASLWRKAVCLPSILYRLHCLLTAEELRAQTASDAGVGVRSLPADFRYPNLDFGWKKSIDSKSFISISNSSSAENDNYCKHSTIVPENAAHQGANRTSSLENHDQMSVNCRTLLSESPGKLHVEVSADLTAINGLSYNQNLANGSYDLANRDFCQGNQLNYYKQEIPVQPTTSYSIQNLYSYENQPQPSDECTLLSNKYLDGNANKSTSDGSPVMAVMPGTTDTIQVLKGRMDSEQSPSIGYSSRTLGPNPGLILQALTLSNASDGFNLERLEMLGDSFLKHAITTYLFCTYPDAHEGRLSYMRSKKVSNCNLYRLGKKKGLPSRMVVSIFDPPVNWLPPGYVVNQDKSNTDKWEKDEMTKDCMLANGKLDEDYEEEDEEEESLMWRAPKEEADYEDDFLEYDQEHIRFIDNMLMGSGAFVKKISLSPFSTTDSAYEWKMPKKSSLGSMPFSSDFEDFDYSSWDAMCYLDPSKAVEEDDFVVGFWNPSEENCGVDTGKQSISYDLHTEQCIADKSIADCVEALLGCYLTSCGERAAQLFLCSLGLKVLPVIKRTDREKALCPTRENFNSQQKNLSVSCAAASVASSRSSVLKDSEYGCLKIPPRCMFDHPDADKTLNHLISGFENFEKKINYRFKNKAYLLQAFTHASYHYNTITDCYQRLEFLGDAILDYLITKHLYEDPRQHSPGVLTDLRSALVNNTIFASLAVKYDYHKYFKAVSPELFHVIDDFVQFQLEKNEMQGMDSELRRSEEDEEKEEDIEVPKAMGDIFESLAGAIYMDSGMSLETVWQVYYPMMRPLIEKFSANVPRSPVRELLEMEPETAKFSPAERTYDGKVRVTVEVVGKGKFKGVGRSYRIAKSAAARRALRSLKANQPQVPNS
Of the large screens only hits and unclear results are named; the others gave an inactive call.

CC(C)N(C(=O)CN(C#N)c1nc(N(C)C)nc(N(C)C)n1)c1ccccc1	Dicer processing 5.2
CCOC(=O)NC(=S)Nc1ccc(F)cc1	Dicer processing 6.7
O=C(CSc1ncn[nH]1)Nc1ncccn1	none
Cc1ccc(C)n1-c1ccc(-c2n[nH]c(=S)n2-c2ccccc2)cc1	none
O=C1/C(=C/c2c(F)cccc2Cl)COc2ccc(F)cc21	none
CCOC(=O)NC(=S)Nc1cccc(C)n1	none
CCOC(=O)c1c(C)n(-c2ccc(Br)cc2)c2ccc(O)cc12	none
CCOC(=O)C(O)(NC(=O)c1ccccc1Cl)C(F)(F)F (stereo not drawn)	none
Cc1nc(N2CCSCC2)ncc1S(=O)(=O)c1ccc(Cl)cc1	none
O=c1[nH]c(-c2cc(Br)cs2)nc2ccc(Cl)cc12	none
Cc1cccc(Cl)c1Oc1c([N+](=O)[O-])c(C)nn1C	none
Cn1c(=O)[nH]c(=O)c2c1nc(NCCCO)n2CCO	none
O=S(=O)(NCc1c(Cl)cccc1Sc1ccc(Cl)cc1)c1ccc(-c2ccno2)s1	none
COc1cc(C2Nc3ccccc3-c3cc(C)nn32)ccc1O (stereo not drawn)	none
COc1ccc(-c2cc(C(F)F)n3ncc(C(=O)N4CCSCC4)c3n2)cc1	Dicer processing 3.04
COc1cccc(C2Nc3ccc(C)cc3-c3cc(C)nn32)c1O (stereo not drawn)	Dicer processing 3
O=C(NC(=O)c1ccccc1O)c1ccc(F)cc1	none
Cc1cc(-c2nn(C)c(=O)c3ccccc23)cc(C)c1OCC(=O)NNC(=O)Nc1ccccc1	none
Cc1nnc2n1NC(c1ccc(F)cc1)C(C(=O)Nc1ccc(Br)cc1Cl)S2 (stereo not drawn)	Dicer processing 3.4
Cc1cccnc1NC(=S)Nc1ccccc1Cl	none
C=CCn1c(SCC(=O)NC(=O)Nc2ccccc2)nnc1-c1ccc(Cl)cc1	none
N#C/C(=C\c1ccc(C(F)(F)F)cc1Cl)S(=O)(=O)c1ccc(Cl)cc1	none
Cc1ncc(CNS(=O)(=O)c2ccccc2C(F)(F)F)c(N)n1	none
COc1ccc(OC)c(S(=O)(=O)N2CCC(C)CC2)c1	none
CC1(C)CSC(=NC2CCCCC2)N1	Dicer processing 3.24
COc1ccc(OC)c(CN2CCN(S(=O)(=O)c3ccc4ccccc4c3)CC2)c1	none
CC(C)(C)NC(=S)N/N=C/c1ccccc1O	none
O=C(CSc1nnc2ccccn12)Nc1ccc(-c2nc3ccccc3s2)cc1	Dicer processing 3.5
Cc1nc(-c2ccc(S(=O)(=O)Oc3ccc(Cl)cc3)s2)cs1	none
CS(=O)(=O)/C(C#N)=C/Nc1cccnc1	none
O=C1C(=O)N(CCCN2CCOCC2)C(c2ccccc2)/C1=C(\O)c1ccccc1 (stereo not drawn)	none
Cn1c(-c2ccc(F)cc2)cnc1NCc1ccccc1F	none
Cc1ccc2c(c1)-c1cc(C)nn1C(c1ccc(N(C)C)cc1)N2 (stereo not drawn)	Dicer processing 6.8
CC(C(=O)NNC(=O)c1ccc(Cl)cc1)n1nnc(N2CCOCC2)n1 (stereo not drawn)	none
COc1cccc(-c2ccc(-c3noc(-c4ccc(F)cc4)n3)c(OC)n2)c1	none
O=C1CC(c2ccccc2)CC2=C1C(c1ccc(F)c(F)c1)Nc1ccccc1N2 (stereo not drawn)	Dicer processing 4.6
Fc1cccc(Cl)c1CN1CCN(CCCNc2nc(-c3ccccc3)ns2)CC1	none
N#Cc1nc(COc2ccccc2F)oc1N1CCCCC1	none
Cc1ccc(COc2ncnc3cc(Cl)ccc23)cc1	none
C=CCOc1ccc(C2c3c(oc4cc(C)c(C)cc4c3=O)C(=O)N2CCCN2CCOCC2)cc1 (stereo not drawn)	none
O=C(O)c1ccccc1SC(C[N+](=O)[O-])c1ccc2ccccc2c1 (stereo not drawn)	none
Cc1ccc(-c2nc(/N=C/NOC(=O)c3ccc([N+](=O)[O-])cc3)sc2C)cc1Cl	Dicer processing 3.56
CCCCNC1=CC(=O)CC(C)(C)C1	none
COc1cccc(-c2nc3cc(OC)c(OC)cc3c(=O)o2)c1	none
O=C(Nc1ccc(Cl)cc1Cl)c1cccnc1Sc1cccc(Cl)c1	none
Cc1cc(NC(=O)c2ccc3c(c2)OCCO3)no1	Dicer processing 4.19
CC1=C(C(=O)Nc2ccc(C)cn2)C(c2ccc(Br)cc2)C2=C(CC(C)(C)CC2=O)N1 (stereo not drawn)	none
CCOC(=O)C(C(=O)NCC1CCCO1)C1CCCCC1 (stereo not drawn)	Dicer processing 3.97
CSCCC(NC(=O)c1ccc(C(F)(F)F)cc1)C(=O)NNC(=O)Nc1ccccc1 (stereo not drawn)	none
O=C(Cn1nnc(-c2ccccc2C(F)(F)F)n1)NNS(=O)(=O)c1cccc(Cl)c1	none
CC1(C)CC(=O)C2=C(C1)N=C1c3ccccc3C(=O)C1C2c1cccc(F)c1 (stereo not drawn)	none
COc1ccc(-n2sc3c(c2=S)-c2ccccc2NC3(C)C)cc1OC	none
Cc1ccc(CSc2ssc(=S)c2-c2ccccc2)cc1	none
O=c1[nH]cnc2c1cnn2-c1ccccc1	Dicer processing 3.6
Cc1cc(C)nc(SCC(=O)c2ccccc2)n1	none
CCC(=O)Oc1ccc2nc(-c3ccc(C)c(C)c3)oc(=O)c2c1	none
O=S(=O)(Nc1ccccc1N1CCOCC1)c1ccc(-c2ccccn2)s1	Dicer processing 4.8
COc1ccccc1C1Nc2ccc3ncccc3c2C2=C1C(=O)CC(C)(C)C2 (stereo not drawn)	none
Cc1ccc(-c2ncnn2-c2cccc(Cl)c2C)cc1	none
Cc1cc(C(=O)C(F)(F)F)c(C)n1-c1ccc(C(F)(F)F)cc1	none
CC(C)(CO)NC(=S)Nc1ccc(F)cc1	none
C[C@H](Nc1ncnc2sc3c(c12)CCCC3)c1ccccc1	none
Cc1ccc(C2Nn3c(C)nnc3SC2C(=O)Nc2ccc(Br)cc2Cl)cc1 (stereo not drawn)	none
Cc1ccc(C)c(Nc2nc(-c3cccnc3)cs2)c1	Dicer processing 3.3
NC(=O)CSc1nnnn1-c1ccccc1	Dicer processing 4.88
COc1ccc(NS(=O)(=O)c2ccc(NS(=O)(=O)c3ccc(C)cc3)cc2)nn1	none
CS(=O)(=NS(=O)(=O)c1ccc(S(=O)(=O)c2ccc(C(F)(F)F)cn2)s1)c1ccc(Cl)cc1 (stereo not drawn)	none
CN(C)NC(=S)Nc1cccc(Cl)c1Cl	none
COc1cc(C2CC(=O)Nc3nc(N)[nH]c(=O)c32)ccc1OCc1cccc(Cl)c1 (stereo not drawn)	none
CCCCN1C(=O)C2(/C(=C(/O)c3ccc(C)cc3)C(=O)C(=O)N2CCCN(C)C)c2ccccc21 (stereo not drawn)	none
CC(C)(C)NC(=S)N/N=C\c1[nH]ncc1Cl	Dicer processing 5
Clc1ccc2oc(-c3csc(-c4ccccc4)n3)cc2c1	none
O=C(NCc1ccccc1)NCc1ccccc1	Dicer processing 3.6
Cc1ccc2[nH]c3nc(SCC(C)C)nnc3c2c1	none
CCOC(=O)/C(C#N)=C/N=C(N/N=C/c1ccc(Cl)cc1)SC	none
CCCCCOc1ccc(OC(=O)c2sc3ncn(CC)c(=O)c3c2C)cc1	none
CCOc1ccc(C2C(C(=O)OC(C)C)=C(C)NC3=C2C(=O)CC(c2ccc(OC)cc2)C3)cc1 (stereo not drawn)	none
CCOC(=O)Cn1cc(C(=O)C2CC2)c2ccccc21	none
CC(=O)N1CSCC1C(=O)NNS(=O)(=O)c1ccc(Cl)cc1 (stereo not drawn)	none
O=C(Nc1cc2cc([N+](=O)[O-])ccc2oc1=O)c1ccc(Cl)c(Cl)c1	none
O=C(Nc1ccc(O)c(-c2nc3ccccc3s2)c1)c1ccc([N+](=O)[O-])o1	none
Cc1cc(C)c2nc(Nc3nc4ccccc4c(=O)[nH]3)nc(C)c2c1	none
CN(NC1OC(=O)c2ccccc21)c1ncc(Cl)cc1C(F)(F)F (stereo not drawn)	none
c1ccc(-c2nn3c4cc(N5CCOCC5)ccc4nc3c3ccccc23)cc1	Dicer processing 6.08
C=CCNC(=O)c1c(NC(=O)c2ccco2)sc2c1CCC(C(C)(C)C)C2 (stereo not drawn)	none
